Results reported in the supplement of paper PMC10338343.
± gives the standard deviation.

system: MILI (PIWIL2) piRISC loaded with piRNA #1 (26 nt); test: pre-steady-state target cleavage rate (min^-1); guide: piRNA #1 5'p-UGAGGUAGUAGGUUGUAUAGUAUCCA; MIWI and MILI are mouse PIWI proteins and EfPiwi is from a freshwater sponge; tags in brackets are library labels; higher = faster piRNA-guided slicing of the target; conditions: auxiliary factor: 500 nM mouse GTSF1
Outline: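 The method was Cleave-'n-Seq, in which uncleaved targets from a transcribed, DNA-blocked target RNA library were sequenced after exposure to active affinity-purified piRISC carrying one synthetic guide, with or without GTSF1 partner protein. Reactions contained 0.1 nM library, 1 nM piRISC and, where present, 500 nM GTSF1 in HEPES–potassium acetate buffer at 33 °C for 0–8 or 0–960 min. Reads were normalised to depth and to weakly complementary targets, three trials were pooled, and k3 was capped at 0.0001 min^-1. The pre-steady-state cleavage rate came from a burst-and-steady-state fit.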

Sequence	pre-steady-state target cleavage rate
GGAGACGUUACUAUACAACCUACUACGUCA	0.0772 ± 0.016
GGAGACCUAUGUAUACAAGCUAGUACCUCA	0.0538 ± 0.0098
GGAGACCAUACUAUACUUCCUACUACCUCA	0.226 ± 0.021
GGAGACCUAUGAAUACAACCUACUCCCUCA	0.00391 ± 0.0022
GGAGACCUAUGAUAUGUACCAUCUACCUCA	< 0.0001
GGAGACCUUGACUAUACAACCUACUACCUCA	0.163 ± 0.022
GGAGACCUUACAAUACAACCUAGUACCUCA	0.043 ± 0.013
GGAGACCUAUGUAUAGAACGUACUACCUCA	0.00362 ± 0.0018
GGAGACCUAACUAAUCAACCUACUACCUCA	0.0719 ± 0.016
GGAGACCUAACUUUACAACCUACUAGCUCA	0.0363 ± 0.017
GGAGAGGAUACUAAACAACCUACUACGUCA	0.0356 ± 0.0057
GGAGACCUAUCAUACAACCUACUACCUCA	0.0591 ± 0.0093
GGAGUGGAUACUAUUGUACCUACUACCUCA	0.115 ± 0.0083
GGAGACCAUACUAAACAACCUACUACCUGA	0.13 ± 0.018
GGAGACCUAUCUAUUCAACCUACUACCACA	0.144 ± 0.022
GGAGACCUUACUAUACAACCUACUAUCCUCA	0.194 ± 0.022
GGAGACCUAUGAUUACAAGCUAGUACCUCA	0.0146 ± 0.006
